Several values for one entry are separate records, joined by “and”; a condition that tells them apart may be missing. Equal entries are not always repeated. For part of these data: Entries with a potency or affinity are not part of this list. Activity calls are given as the source filed them.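 The calls were made as follows, unless noted: active = thallium flux through the channel raised or lowered by more than 3 SD from vehicle-only wells, actives on both sides; inactive = the rest.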
Key:
[1] = polyglutamine-triggered caspase-3 activation inhibitors, cell-based (AID 1583); details: polyglutamine-induced caspase-3 activation, cell assay; stronger effect = higher value;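 tested at 10 µM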
[2] = suppressors of polyQ aggregation in yeast, 75Q-TubU reporter (AID 1593); details: Yeast 75Q polyglutamine aggregation reporter
[3] = rescue of polyQ-huntingtin neuronal dysfunction in worms, whole organism, C. elegans mechanosensory neurons, N-terminal huntingtin (AID 1599); details: touch response, stronger effect = higher value
[4] = inhibitors of mitochondrial cytochrome c release, biochemical, purified mitochondria (AID 1603); details: stronger effect = lower value;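 also: mouse liver mitochondria challenged with calcium chloride; signal normalized to the plate average as 100%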
[5] = inhibitors of polyQ protein aggregation (AID 1604); details: polyglutamine-induced protein aggregation inhibition assay; stronger effect = higher value; tested at 2.5 µM
[6] = enhancers of glutamate uptake in motor neurons, MN-1 cell line (AID 1612); details: MN-1 motor neuron cells, stronger effect = higher value;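 also: tested at 1 µM final; 0% = mean of DMSO vehicle wells on each plate; positive means more glutamate uptake than control and negative means less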
[7] = suppressors of polyglutamine aggregation in yeast, 75Q-TubH (AID 1616); details: S. cerevisiae 75Q-TubH polyglutamine aggregation suppression; stronger effect = higher value
[8] = Cy5 fluorescence interference with SSB-bound oligo, artefact control for HCV NS3 helicase inhibitor project, biochemical, NIH Clinical Collection, E. coli SSB (AID 743268; call rule not given here)
[9] = system: Hepatitis C virus NS3 helicase; experiment: HCV NS3 helicase inhibitors, primary screen, biochemical, fluorescence polarization, NIH Clinical Collection (AID 743270; call rule not given here); details: NS3 helicase binding to Cy5-dT15 DNA, stronger effect = higher value, concentration not given here
[10] = target: Single-stranded DNA-binding protein (Escherichia coli (strain K12)) (UniProt P0AGE0); experiment: E. coli SSB displacement from DNA, counter-screen for HCV NS3 helicase inhibitor project, biochemical, fluorescence polarization, NIH Clinical Collection (AID 743271; in the data active = inhibition above about 28%); details: stronger effect = higher value, concentration not given here
[11] = fluorescence interference in NS3h assay format, artefact control for HCV NS3 helicase inhibitor project, biochemical, NIH Clinical Collection (AID 743272; call rule not given here;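 also: HCV NS3 helicase with a Cy5 labelled single stranded DNA probe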); details: fluorescence interference counterscreen, stronger effect = lower value
[12] = viability rescue of complex I mutant cybrids, primary screen, cell-based, galactose medium, ATP luminescence (AID 1645843;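 active = z-score of at least 1.8 in each of two replicates, scored against plate mean and spread of sample wells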;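 also: positive z means more ATP and so rescue of galactose-driven cybrid death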); details: complex I mutant cybrid cells, 72 h, stronger effect = higher value
F380Y/beta4 = experiment: modulators of BK channel variants, profiling panel, selectivity assay, cell-based, U2OS BacMam, thallium flux, beta subunits (AID 1259406); details: at 30 µM;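 also: initial slope of Thallos dye fluorescence rise after thallium is added; log ratio against the mean of 0.3% DMSO vehicle wells on the same plate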
[13] = target: Calcium-activated potassium channel subunit alpha-1 (Homo sapiens) + Leucine-rich repeat-containing protein 26 (Homo sapiens) (UniProt Q12791+Q2I0M4); experiment: as above; details: F380Y/Slo1WT/gamma1, at 30 µM
R275C = experiment: as above; details: at 30 µM
R275C/beta1 = experiment: as above; details: at 30 µM
R275C/beta2Delta = experiment: as above; details: at 30 µM
R275C/beta4 = experiment: as above; details: at 30 µM
R275C/Slo1WT/beta2 = experiment: as above; details: at 30 µM
[14] = LFS_MB_P medulloblastoma growth inhibition, cell-based, chromothripsis tumors, cisplatin or BGB combos (AID 1671449; in the data active = inhibition above about 80%;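 also: cells exposed for 96 hours; 0% = vehicle DMSO and 100% = killing by high DMSO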); details: LFS_MB_P medulloblastoma cells

Chain of Calcium-activated potassium channel subunit alpha-1 (Homo sapiens) + Leucine-rich repeat-containing protein 26 (Homo sapiens) (Q2I0M4 whole entry, looked up, one chain of several): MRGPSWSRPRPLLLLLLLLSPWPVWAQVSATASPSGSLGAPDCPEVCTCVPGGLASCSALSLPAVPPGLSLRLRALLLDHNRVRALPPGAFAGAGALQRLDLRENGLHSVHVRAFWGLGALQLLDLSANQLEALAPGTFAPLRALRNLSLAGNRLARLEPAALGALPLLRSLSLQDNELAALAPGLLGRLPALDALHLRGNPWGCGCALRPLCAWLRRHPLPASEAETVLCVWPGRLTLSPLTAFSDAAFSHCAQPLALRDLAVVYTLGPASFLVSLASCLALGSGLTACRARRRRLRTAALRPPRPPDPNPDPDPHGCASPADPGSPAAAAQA

`OC(Cn1cncn1)(Cn1cncn1)c1ccc(F)cc1F` gave an inhibition [1] of -12.6%, a score [2] of 0.67 and a rescue above control [3] of -3.31. It also gave a cytochrome c release ratio [4] of 0.79, an inhibition of aggregation [5] of 0% and a glutamate uptake change [6] of -9.51%. For the same compound, the aggregation suppression score [7] was 0.253, the fluorescence ratio [8] was 1.05 (inactive) and the inhibition [9] was -3.18% (inactive). For the same compound, the inhibition [10] was -4.29% (inactive), the fluorescence ratio [11] was 1.02 (inactive) and the z-score [12] was 1.3 (inactive) and 0.555 (inactive). The log fold change Tl+ flux (F380Y/beta4) was 0.0309 (inactive), the log fold change Tl+ flux [13] was -0.0185 (inactive) and the log fold change Tl+ flux (R275C) was 0.0468 (inactive). For the same compound, the log fold change Tl+ flux (R275C/beta1) was 0.023 (inactive), the log fold change Tl+ flux (R275C/beta2Delta) was 0.0182 (inactive) and the log fold change Tl+ flux (R275C/beta4) was 0.0436 (inactive). The log fold change Tl+ flux (R275C/Slo1WT/beta2) was 0.0134 (inactive).
Work on `CCN(Cc1ccncc1)C(=O)C(CO)c1ccccc1` (stereo unspecified) yielded an inhibition [1] of 24.2%, a score [2] of 1.22 and a rescue above control [3] of -3.59. It also gave a cytochrome c release ratio [4] of 1.14, an inhibition of aggregation [5] of 87% and a glutamate uptake change [6] of -2.09%. The aggregation suppression score [7] was 1.36, the fluorescence ratio [8] was 1.06 (inactive) and the inhibition [9] was -2.27% (inactive). The inhibition [10] was -5.05% (inactive), the fluorescence ratio [11] was 1.03 (inactive) and the log fold change Tl+ flux (F380Y/beta4) was -0.0208 (inactive). For the same compound, the log fold change Tl+ flux [13] was 0.00211 (inactive), the log fold change Tl+ flux (R275C) was -0.035 (inactive) and the log fold change Tl+ flux (R275C/beta1) was 0.0151 (inactive). For the same compound, the log fold change Tl+ flux (R275C/beta2Delta) was 0.0198 (inactive), the log fold change Tl+ flux (R275C/beta4) was 0.0153 (inactive) and the log fold change Tl+ flux (R275C/Slo1WT/beta2) was 0.0191 (inactive).
For `CS(=O)(=O)OCCCCOS(C)(=O)=O`, the inhibition [1] was 27.2%, the score [2] was 1.46 and the rescue above control [3] was -1.18. It also gave a cytochrome c release ratio [4] of 0.62, an inhibition of aggregation [5] of 54% and a glutamate uptake change [6] of 14.5%. The aggregation suppression score [7] was 1.4, the fluorescence ratio [8] was 1.02 (inactive) and the inhibition [9] was -12.3% (inactive). The inhibition [10] was -0.48% (inactive), the fluorescence ratio [11] was 0.92 (inactive) and the z-score [12] was 0.925 (inactive). For the same compound, the inhibition ([14]; at 0.5 µM, stronger effect = higher value) was -1.82% (inactive) and -6.92% (inactive), the inhibition ([14]; measured here: combination with BGB IC20, at 0.005 µM) was -22.1% and -20.3% and the inhibition ([14]; measured here: combination with BGB IC40, at 0.005 µM) was -24.6% and 29.3%. The inhibition ([14]; measured here: combination with BGB IC40, at 0.05 µM) was -40.6% and 3.42%, the inhibition ([14]; measured here: combination with cisplatin, at 0.5 µM, stronger effect = higher value) was 1.85% and -16.8% and the inhibition ([14]; measured here: combination with cisplatin, at 5 µM, stronger effect = higher value) was -55.6% and 0.647%. The log fold change Tl+ flux (F380Y/beta4) was 0.00072 (inactive), the log fold change Tl+ flux [13] was -0.0136 (inactive) and the log fold change Tl+ flux (R275C) was 0.0198 (inactive). For the same compound, the log fold change Tl+ flux (R275C/beta1) was -0.0312 (inactive), the log fold change Tl+ flux (R275C/beta2Delta) was 0.0365 (inactive) and the log fold change Tl+ flux (R275C/beta4) was -0.0126 (inactive). For the same compound, the log fold change Tl+ flux (R275C/Slo1WT/beta2) was 0.0135 (inactive).
Work on `NNCCc1ccccc1` yielded an inhibition [1] of 3.3%, a score [2] of 0.97 and a rescue above control [3] of -3.55. It also gave a cytochrome c release ratio [4] of 1.02, an inhibition of aggregation [5] of 15.4% and a glutamate uptake change [6] of 2.77%. The aggregation suppression score [7] was 1.47, the fluorescence ratio [8] was 0.99 (inactive) and 1.14 (inactive) and the inhibition [9] was 1.19% (inactive) and -5.91% (inactive). The inhibition [10] was -0.87% (inactive) and -0.48% (inactive), the fluorescence ratio [11] was 0.96 (inactive) and 1.02 (inactive) and the z-score [12] was 0.14 (inactive) and 0.22 (inactive) and 0.6 (inactive). The log fold change Tl+ flux (F380Y/beta4) was 0.00368 (inactive), the log fold change Tl+ flux [13] was -0.00263 (inactive) and the log fold change Tl+ flux (R275C) was -0.025 (inactive). For the same compound, the log fold change Tl+ flux (R275C/beta1) was 0.00562 (inactive), the log fold change Tl+ flux (R275C/beta2Delta) was -0.0402 (inactive) and the log fold change Tl+ flux (R275C/beta4) was -0.0112 (inactive). For the same compound, the log fold change Tl+ flux (R275C/Slo1WT/beta2) was 0.022 (inactive).

— PubChem BioAssay
